# Source: PubChem BioAssay AID651953 (The Scripps Research Institute Molecular Screening Center, 2012)
# About 430 (18%) of roughly 2,400 compounds were called active. The list is a sample of the results. A number with no mark means an inactive call. Cut-off read from the data, not from the text of the source: active = activation above about 12%; inactive = the rest.
# Assay: calcium activation in Ga16-expressing cells, counter-screen for TAAR1 antagonist project, cell-based, fluorescence (AID 651953);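 note: 0% = vehicle wells and 100% = saturating stimulus response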
# Settings: agonist counterscreen, at 3 µM, hits give high values
row,Compound,activation
1,CN(c1ccccc1)S(=O)(=O)c1cc(C(=O)Nc2nc3ccccc3[nH]2)ccc1Cl,8.92%
2,COc1ccc(Cl)cc1NC(=O)CCS(=O)(=O)c1cc2c(cc1C)NC(=O)CO2,8.26%
3,O=S1(=O)c2c(cccc2N2CCCCC2)O[C@H](COCc2ccccc2)CN1C1CC1,2.53%
4,Oc1ccccc1N1CCN(c2ncnc3sc(-c4ccccc4)cc23)CC1,6.72%
5,O=C(N/N=C/c1ccc(Cl)c(Cl)c1)c1ccc2nc[nH]c2c1,7.7%
6,COc1cc(OC)cc(C(=O)OCC(=O)Nc2sccc2C(N)=O)c1,13.5% (active)
7,CSC(=S)N/N=C/c1c[nH]c2ccccc12,6.16%
8,O=c1[nH]c(CSc2ncc(-c3ccc(F)cc3)n2Cc2ccco2)nc2ccccc12,9.09%
9,CC/C(=N/Nc1ccccc1)c1cnnc(SC)n1,-1.08%
10,CSc1ncnc2c1ncn2CC(=O)C1CCC2C3CCC4=CC(=O)CCC4(C)C3CCC12C (centres undefined),15.7% (active)
11,O=C(Nc1ccc(-c2nnc(-c3ccccc3)o2)cc1)c1ccc(Br)o1,1.44%
12,O=C(COC(=O)c1ccccc1SCC(=O)N1CCCC1)Nc1ccccc1OC(F)F,9.11%
13,Cc1ccccc1NC(=O)Cc1nc(COC(=O)C(C)(C)Oc2ccc(Cl)cc2)cs1,7.78%
14,C/C(=N\Nc1ncc(Cl)cc1Cl)c1ccc(S(=O)(=O)NCc2ccco2)cc1,0.19%
15,CSc1nc(-c2ccccc2)nc(C(Cl)Cl)n1,2.33%
16,CNC(=O)c1ccsc1NC(=O)c1ccc(S(=O)(=O)N2CCc3ccccc32)cc1,9.94%
17,COc1ccc(-c2cc(C(=O)N(C)CC(=O)Nc3ccccc3Cl)c3ccccc3n2)cc1OC,7.25%
18,COc1ccc(NC(=O)c2cc(-c3ccc(C)o3)nc3ccccc23)cc1,8.64%
19,COc1ccc(C2=NOC(Cn3nc(C(=O)NCc4ccc5c(c4)OCO5)cc3-c3ccccc3)C2)cc1 (centres undefined),7.98%
20,Oc1ccc(/C=N/Nc2nc(-c3ccccc3F)nc3ccccc23)c(O)c1,11.9% (active)
21,CCOC(=O)C1C(c2ccc(OC)c(OC)c2)c2c([nH][nH]c2=O)CC1(C)O (centres undefined),3.55%

row,Compound,activation
1,CC(=O)N1CCN(C(=O)c2cc(-c3ccc(Cl)s3)nc3ccccc23)CC1,11.8% (active)
2,COc1ccc(-c2cc(C(=O)N(C)Cc3ccc(OC)c(OC)c3OC)c3ccccc3n2)cc1OC,7.43%
3,COc1ccc(CCNC(=O)C(=O)NCC2OCCN2S(=O)(=O)c2ccc(OC)c(C)c2)cc1 (centres undefined),7.62%
4,Cc1cccc(NC(=O)c2nc[nH]c2C(=O)NCC(=O)OCc2ccccc2)c1,4.58%
5,COc1ccc(CN(C)C(=O)c2cc(-c3ccc(C)cc3C)nc3ccccc23)c(OC)c1OC,11.6% (active)
6,COc1ccc(S(=O)(=O)N(CC(=O)NCc2ccco2)c2ccc(F)cc2)cc1,7.35%
7,Cc1cc(Br)ccc1NC(=O)c1cnc(N2CCN(c3ccccn3)CC2)c2ccccc12,7.37%
8,O=C(CCc1ccccc1)Nc1cccc(-c2nnc(-c3ccco3)o2)c1,11%
9,O=C(CN1CCCSc2ccccc21)N1CCN(S(=O)(=O)c2cccc(F)c2)CC1,8.97%
10,COC(=O)Cc1nnn2c1[C@H](C)[C@H](c1ccccc1[N+](=O)[O-])OCC2,-1.09%
11,Cc1cccc(NC(=O)c2ccc(COc3ccccc3[N+](=O)[O-])o2)n1,4.04%
12,O=C(OCC(=O)N(CCc1ccccc1)Cc1ccccc1)c1ccccc1[N+](=O)[O-],9.58%
13,CSCCC(NC(=O)COc1ccccc1)C(=O)OCCOc1ccc(Br)cc1 (centres undefined),4.3%
14,CCN1CCc2c(C#N)c(NCc3ccccc3)nc(NCCO)c2C1,4.39%
15,Cc1ccc2c(c1)N(CC(=O)NCCc1ccc(Cl)cc1)C(=O)c1cccnc1O2,8.82%
16,COc1ccc(C(=O)Nc2cccc(NC(=O)c3ccc(OC)cc3OC)n2)c(OC)c1,8.74%
17,Cc1ccc(NC(=O)c2ccc(CSc3ncnc4nc[nH]c34)cc2)c(C)c1,7.81%
18,COc1ccc(CCNC(=O)c2ccc(CS(=O)(=O)c3ccc(Br)cc3)o2)cc1OC,13.5% (active)
19,O=C(NCC1CCCO1)c1cc2c([nH]c3ccccc32)c(-c2ccc(F)cc2)n1 (centres undefined),6.43%
20,COc1cc(/C=C2/C(=O)ON=C2C)ccc1OCc1ccccc1F,12.4% (active)
21,COc1ccc(-c2cc(C(=O)N(C)Cc3ccccc3)c3ccccc3n2)cc1,4.97%

row,Compound,activation
1,COc1ccc(N(CC(=O)N/N=C/c2cccs2)S(=O)(=O)c2ccc(OC)c(OC)c2)cc1,8.47%
2,O=C(Oc1ccc(-c2nnco2)cc1)c1ccc(F)c(S(=O)(=O)N2CCOCC2)c1,11.4%
3,CC(=O)OCCN(CCCn1c(-c2ccncc2)nc2ccccc21)c1nc(-c2ccc(C)cc2)cs1,12.8% (active)
4,COc1ccc(/C=C/C(=O)Nc2ccc(C34CC5CC(CC(O)(C5)C3)C4)cc2)cc1OC,11.4%
5,COC(=O)c1sccc1NC(=O)c1cc(OC)c(OC)c(OC)c1,5.58%
6,Cc1ccc(-n2c(C)cc(/C=N\NC(=O)CC(=O)NC(C)C)c2C)cc1,8.51%
7,COc1ccc(NC(=O)C2CCCN(S(=O)(=O)c3cccc4cccnc34)C2)cc1OC (centres undefined),7.3%
8,Cc1ccc(C)c(N2CCN(C(=O)CCCCCn3c(=S)[nH]c4ccc(N5CCOCC5)cc4c3=O)CC2)c1,8.79%
9,COc1ccc(C(=O)Oc2ccc(-c3nnco3)cc2)cc1S(=O)(=O)N1CCOCC1,8.48%
10,O=C(O)c1ccc(NC(=O)c2cn(-c3ccccc3)nc2-c2ccc(Cl)cc2)cc1,3.12%
11,Cn1c2ccccc2c(=O)c2c(=O)n(Cc3ccco3)c(COc3ccccc3)nc21,11.7% (active)
12,Cc1ccc(SCc2c(C(=O)N/N=C/c3cccnc3)nnn2-c2nonc2N)cc1,17.4% (active)
13,O=C(NCCN1CCOCC1)c1ccccc1N1C(=O)[C@@H]2Cc3c([nH]c4ccccc34)C(c3cccc(Cl)c3)N2C1=O (some centres undefined),6.37%
14,COc1ccc2[nH]c(=O)c(CN(Cc3cccnc3)S(=O)(=O)c3ccccc3F)cc2c1,9.12%
15,O=C(NCCN1C(=O)S/C(=C\c2cccnc2)C1=O)c1ccc(S(=O)(=O)N2CCCC2)cc1,2.99%
16,CCCCNc1c(-c2cccc(Sc3ccc(OC)cc3)c2)nc2ccccn12,6.41%
17,COc1ccc(S(=O)(=O)N2CCCC(C(=O)Nc3ccc(NC(=O)c4ccccn4)cc3)C2)cc1 (centres undefined),9.11%
18,CCOc1cc(/C=N/NC(=O)c2cc(-c3ccccc3)nc3ccccc23)ccc1O,7.59%
19,CCOc1ccc(N2CC(C(=O)N/N=C/c3sccc3C)CC2=O)cc1 (centres undefined),1%
20,CCNS(=O)(=O)c1ccc(CCC(=O)N2CCN(c3cc(Cl)ccc3C)CC2)cc1,11.5% (active)
21,CC(=O)Nc1ccc(NC(=O)COC(=O)C2CCC(C(C)(C)C)CC2)cc1 (centres undefined),12.5% (active)

row,Compound,activation
1,CC(C)(C)OC(=O)NCCCCCNC(=O)c1nc[nH]c1C(=O)NCc1ccccc1,7.75%
2,COC(=O)C1=C(C)N(Cc2ccc(F)cc2)C(=S)NC1c1cccc(Cl)c1 (centres undefined),2.63%
3,COc1ccc(-c2cc(C(=O)Nc3ccccc3O)c3ccccc3n2)cc1,10.9%
4,CCOC(=O)C1=C(NC(=S)NC(=O)c2ccccc2)c2ccccc2CC1(C)C,11.8% (active)
5,CSCCC(NC(=O)COc1ccccc1)C(=O)OCC(=O)c1cc2ccccc2o1 (centres undefined),7.36%
6,Cc1ccc2cccc(OCCCOc3ccccc3CO)c2n1,7.98%
7,Cc1onc(-c2c(F)cccc2Cl)c1C(=O)Nc1cccc(S(=O)(=O)N2CCCCC2)c1,9.53%
8,CCN=C1SC(CC(=O)Nc2ccc(C)cc2)C(=O)N1CC (centres undefined),9.6%
9,CCOc1ccc(NC(=O)N2CC=C(n3c(=O)[nH]c4ccccc43)CC2)cc1,8.85%
10,C[C@H](NC(=O)c1nc[nH]c1C(=O)NCC(=O)OC(C)(C)C)C(=O)OCc1ccccc1,6.84%
11,CC(C)N(Cc1ccccc1)C(=O)COC(=O)c1ccccc1SCC(=O)N1CCCC1,8.17%
12,O=C(NCCN1CCOCC1)c1ccc(/C=C2\Sc3ccccc3N(Cc3ccc(F)cc3)C2=O)cc1,9.85%
13,O=C(COC(=O)c1c2c(nc3ccccc13)CCCC2)c1ccc(Br)s1,2.67%
14,C[C@H](O)[C@@H]1C(=O)N2CCc3c([nH]c4c(-c5ccc6c(c5)OCO6)cccc34)[C@@H]2C[C@@H]1N(C)C(=O)c1ccco1,5.11%
15,CC(=O)c1ccccc1OCc1ccc(C(=O)c2ccccc2)cc1,6.62%
16,O=C(Nc1ccccc1-c1nnn(CC(=O)N2CCN(c3ccccc3)CC2)n1)c1cccs1,8.25%
17,Nc1nonc1-n1nnc(C(=O)N/N=C/c2c[nH]c3ccccc23)c1-c1ccccc1,6.4%
18,CC(=O)n1cc([C@H]2C=C(C(=O)N3CCOCC3)O[C@@H](OCc3ccc(CO)cc3)C2)c2ccccc21,8.38%
19,O=C(NCc1ccc2c(c1)OCO2)c1c(-c2ccsc2)sc2ccccc12,3.18%
20,C[C@@H]1CN([C@@H](C)CO)S(=O)(=O)c2ccc(C#Cc3cccc(F)c3)cc2O[C@H]1CN(C)S(=O)(=O)c1cn(C)cn1,13.6% (active)
21,COc1ccc(C(=O)Nc2ccccc2C(=O)N/N=C/c2ccc(O)c(OC)c2)cc1,7.09%
